# Compound activity as filed in PubChem.
# MARV entry inh – inhibitors of Marburg virus binding or cell entry; Marburg virus pseudotyped entry inhibition, cell reporter; Potency, µM (series often up to 37.8 µM), for the others: at the highest dose activity change, negative = inhibition, actives largely listed as inhibitors; 300,000 compounds, 1.8% hits; calls by dose curve; tested in HEK293 cells; further: potency means the concentration at half of the fitted maximal effect
# Lassa entry inh – Lassa virus entry inhibition; Potency, µM (doses to about 37.9 µM), for inactives: at the highest dose activity change, negative = inhibition, actives largely listed as inhibitors; 300,000 compounds, 1.2% hits; Lassa virus pseudotype entry inhibition, cell reporter; AID 540256; calls by dose curve; tested in HEK293 cells; further: potency means the concentration at half of the fitted maximal effect; nearly all actives have a fitted effect of over 50% in size
# HCMV inh – inhibitors of human cytomegalovirus; activity change, negative = inhibition, % at 57.5 µM; AID 1259415; HFF cells, HCMV-luciferase reporter, 72 h; hits give low values; 410,000 compounds, 4.5% hits; in the data active means activity change below about -60%; inconclusive means no clear call, values can overlap the other calls; inactive means above about -39%
#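 Compounds were evaluated in HFFs infected with an HCMV luciferase reporter virus (MOI 1 PFU/cell). Luciferase in lysates collected 72 h post infection served as the replication measure.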
# VACV mCherry inh – inhibitors of vaccinia virus infection (mCherry reporter signal). Vaccinia virus mCherry reporter infection, fluorescence. Potency, µM (series often up to 36.5 µM), inactives show at the highest dose activity change, negative = inhibition, hits mostly inhibitors. 310,000 compounds, 0.63% hits. AID 720579; calls by dose curve; tested in A549 cells; further: potency means the concentration at half of the fitted maximal effect; nearly all actives have a fitted effect of over 35% in size
# HCV inhibitor – blocks hepatitis C virus; Huh7.5.1 HCVcc-Cre infection, luciferase reporter, 44 h; AID 651820; 340,000 compounds, 3.4% hits; Potency, µM (highest dose often 41.8 µM), inactives show at the top dose activity change, negative = inhibition, actives largely listed as inhibitors; active means well fitted inhibition curve with a large enough effect; inconclusive means small, poorly fitted or top-dose-only effect, or another doubt; inactive means no such curve, though single readings can be large or run the other way; further: potency means the concentration at half of the fitted maximal effect
#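 Seed cells (1,000/well) for 4 h; treat with compound and infect with HCVcc-Cre, moi about 0.5. Incubate 44 h, then detect luciferase activity.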
# Vaccinia Venus – inhibitors of vaccinia virus (Venus reporter). Vaccinia virus Venus reporter expression, fluorescence. Potency, µM (top dose mostly 36.5 µM), for the others: at the top dose activity change, negative = inhibition, usual class: inhibitors. 330,000 compounds, 0.46% hits; calls by dose curve; tested in A549 cells; further: potency means the concentration at half of the fitted maximal effect; nearly all actives have a fitted effect of over 30% in size
# * = called active by the depositor; i = inactive; ? = inconclusive; nt = not tested or not shown; + = active, no number; ! = not active in a repeat; [ ] = dose if it differs, or a comment. Shown are actives, neighbours in structure and some others; about 7.8% of the full set was active somewhere. On the % scale 0 is the no-effect control and ±100 the full control effect.
SMILES,MARV entry inh,Lassa entry inh,HCMV inh,VACV mCherry inh,HCV inhibitor,Vaccinia Venus
O=c1cc(-c2ccccc2)[nH]c2nc3ccccc3n12,5.8µM*,?,220,nt,-13%,nt
COc1cc2c(cc1NC(=O)/C=C/c1ccc([N+](=O)[O-])cc1)oc1ccccc12,1%,-1%,-23,8%,-28%,3%
O=C1C(SCCO)=C(SCCO)C(=O)c2ccccc21,4µM*,2.6µM*,-95*,10µM*!,10µM*,?
Fc1ccccc1CNC1CN2CCC1CC2 (centres undefined),1%[46.1 µM],nt,-28,-10%,16%,-3%
N=c1ccn(Cc2c(Cl)cccc2Cl)cc1,?,-13%[46.1 µM],-78*,-19%,?,7%
O=C(NCc1ccccc1Cl)c1ccc(NC(=O)N2CCSc3ncccc32)cc1,nt,4%[46.1 µM],+,-5%,nt,-8%
O=C(Nc1cc(F)ccc1F)c1cc2nc(-c3ccco3)cc(C(F)(F)Cl)n2n1,nt,-2%[46.1 µM],-5,-13%,nt,-9%
CC(=O)Nc1nc2ccccc2n1Cc1ccccc1,-26%,-13%,-11,-14%,-4%,-4%
COc1ccccc1N1CCN(CC(O)COc2ccc(Cl)c(C)c2)CC1 (centres undefined),-35%[46.1 µM],-13%[46.1 µM],-9,-25%,nt,-6%
COc1ccc(OCC(=O)Nc2ccc(N3CCN(C(=O)c4ccco4)CC3)cc2)cc1,?,14%,?,i,-12%,10%
C/C1=C\CCCCc2cc(O)ccc2OC(=O)CC1,nt,nt,-19,nt,nt,nt
Cc1cccc(N2CCN(S(=O)(=O)c3ccc(-c4cc(C(F)(F)F)on4)s3)CC2)c1C,nt,4%[46.1 µM],-22,i,nt,-9%
FCCCOc1ccc(-c2ccnc(-c3ccccc3)n2)cc1,-15%,12%,13,nt,?,-5%
C/C(N)=C(/C#N)C(=O)CSc1nnc(Nc2c(C)cccc2C)s1,?,-3%[46.1 µM],-67*!,-24%,-1%,3%
CCOc1ccc(NC(=O)COc2ccc(C(=O)NCCc3ccccc3)cc2)cc1,-26%,?,-81*,-13%,-13%,2%
Cc1nc2ccn(Cc3cccnc3)c(=O)c2cc1C(=O)NCc1ccccc1,nt,-30%[46.1 µM],-15,-16%,nt,-17%
COc1ccc(C(=O)NCC2Cc3cccc(-c4cncnc4)c3O2)c(OC)c1OC (centres undefined),nt,nt,nt,-24%,nt,-18%
N#C/C(=C\c1ccc([N+](=O)[O-])o1)c1nc2ccccc2[nH]1,-1%,nt,-94*,nt,?,nt
CC(=O)Nc1ccc(S(=O)(=O)N2CCN=C2SCc2ccc([N+](=O)[O-])cc2)cc1,13µM*,?,?,-11%,10µM*,-17%
c1ccc(-c2cc(-c3ccccc3)[n+](-c3ccccc3)c(-c3ccccc3)c2)cc1,?,?,-101*,-40%,?,?
Cc1ccc([N+](=O)[O-])cc1N/C=C/C(=O)c1ccco1,?,12µM*,-11,-28%,6.3µM*,-20%
O=C(N/N=C/c1cc(Br)c(Br)o1)c1ccc2c(c1)OCCO2,?,-15%,-8,-20%,?,-13%
COc1ccc(C(=O)C[n+]2cccc3cc(OC)ccc32)cc1,-14%,-11%,-66*,-21%,?,-14%
CCOC(=O)c1ccc(-c2ccc(/C=C(\C#N)c3nc4ccc(C)cc4[nH]3)o2)cc1,nt,?,-79*,?,nt,-14%
C/C(CS(=O)(=O)c1ccc(Cl)c(Cl)c1)=N/NC(N)=S,7%[46.1 µM],-14%,-70*,-27%,-18%,-28%
SMILES,MARV entry inh,Lassa entry inh,HCMV inh,VACV mCherry inh,HCV inhibitor,Vaccinia Venus
COC(=O)C1=CN(Cc2ccc(C)cc2)C=C(C(=O)OC)C1c1ccc(F)c(F)c1,?,?,nt,-2%,?,-11%
COc1ccc(/C=C/C(=O)Nc2ccccc2C(F)(F)F)cc1OC,5%,?,4,-18%,-5%,-13%
COc1ccc(/C=C/CN2CCCC(CCC(=O)NCc3ccc(F)c(F)c3)C2)cc1 (centres undefined),7.9µM*,0%,-21,-18%,?,-16%
CCOC(=O)c1cc(-c2ccc(C)cc2)n(CCC(=O)Nc2ccc(OC)c(OC)c2)c1C,?,nt,-10,-17%,nt,-6%
Cc1cccc(Nc2nc(N)nc(N)c2S(=O)(=O)c2ccccc2)c1,?,-22%[46.1 µM],-103*,-5%,nt,-2%
Oc1cccc2ccc(/C=C/c3ccccc3Cl)nc12,nt,nt,-29,?,7.9µM*,-25%
C=CCC(O)(CCN1CCCCC1)c1ccccc1 (centres undefined),?,11%,6,nt,-6%,-15%
COCCCNC(NC(=O)c1ccc(Br)cc1)C(Cl)(Cl)Cl (centres undefined),6%,11%,-66*,-20%,11%,-16%
COc1cc(C2C(C(=O)Nc3ccccc3)=C(C)Nc3nnnn32)cc(OC)c1OC (centres undefined),22%[46.1 µM],-1%[46.1 µM],-106*,-17%,nt,-9%
O=C(CN1C(=O)C2(SCC(=O)N2c2ccc(F)c(F)c2)c2ccccc21)Nc1cccc(Cl)c1 (centres undefined),nt,-27%[46.1 µM],-93*,-26%,nt,-29%
CNC(=S)N/N=C(\C)c1ccc2c(c1)OCCO2,?,-1%,38,-19%,?,-22%
CC(=O)OCC1=C(C(=O)O)N2C(=O)[C@@H](NC(=O)Cc3cccs3)[C@H]2SC1,?,-4%,0,2%,0.56µM*!,-2%
O=C(Nc1nc(-c2cccs2)cs1)c1ccc(Cl)cc1,?,?,3,-11%,?,-18%
CCC(OCC(O)CN1CCN(CCN2C(=O)c3cccc4cccc(c34)C2=O)CC1)c1ccccc1 (centres undefined),?,?,?,?,7.9µM*,?
O=C(O)c1cnn(-c2ccccc2)c1-c1ccccc1,23%,9%,29,-13%,26%,-5%
COc1ccc(S(=O)(=O)Nc2ccc3cn[nH]c3c2)cc1C,?,2%,15,-16%,-20%,-14%
CCOC(=O)C[C@H]1c2cc(F)ccc2S(=O)(=O)N1Cc1cc(OC)c(OC)c(OC)c1,nt,nt,nt,i,nt,-9%
Cc1cc(C(F)F)n2nc(C(=O)Nc3ccc(F)c(Cl)c3)nc2n1,?,13%[46.1 µM],?,-10%,nt,-7%
Cc1ccccc1CN1C(=O)CN=C(c2ccccc2)c2cc(Cl)ccc21,nt,?,-71*,?,nt,-22%
COc1ccc(NS(=O)(=O)c2cc(NC(=O)C3CCCO3)ccc2N2CCCC2)cc1 (centres undefined),7%[46.1 µM],27%[46.1 µM],-1,i,11%,-3%
O=C(NNC(=O)C1CCN(Cc2ccc(F)cc2Cl)CC1)Nc1ccc([N+](=O)[O-])cc1,-3%,-17%,-18,nt,11µM*,nt
Cc1ccc(C(=O)NC2CCCCC2)cc1,0%,4%,111,-21%,6%,-26%
CCOc1ccc(NS(=O)(=O)c2cc(OC)ccc2OC)cc1,-30%,-3%,4,-17%,-1%,-14%
O=[N+]([O-])c1cnccc1-n1nnc2ccccc21,nt,nt,-63*,?,nt,?
CCOC(=O)Cc1c(C)nc2c(-c3ccc(Cl)cc3)c(C(F)(F)F)nn2c1C,-7%[46.1 µM],22%[46.1 µM],-22,-2%,nt,8%
